Smad3 FoxH1 inh: inhibitors of human Smad3 transcription factor binding. P84022. AID 630. inhibition, % at 25 µM. TR-FRET Smad3/Dy647-FoxH1 peptide binding, europium anti-His. actives 0.29% (n = 88,000);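 active = compounds that reduce the energy-transfer binding signal between the protein and its labelled peptide by more than half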;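 note: 0% = Smad3 plus labelled peptide maximal FRET and 100% = peptide-only background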
PLK1 inh: blocks human PLK1 kinase activity | P53350 | recombinant PLK1 kinase, TR-FRET peptide phosphorylation | inhibition, % at 10 µM | actives 0.53% (n = 97,000) | AID 619;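 active = inhibition of 50% or more in the single-concentration screen; inactive = inhibition below 50%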;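 note: 0% = DMSO max control and 100% = H-89 dihydrochloride min control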
Plk1 PBD FP: Plk1 (human) PBD binding inhibition; P53350; Plk1 PBD phosphopeptide binding, fluorescence polarization; inhibition, %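 (tested at about 20 µM)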; actives 0.13% (n = 97,000); in the data active = inhibition above about 34%, passing the limit was not always enough
ERa coact inh: ER-alpha (human) coactivator binding inhibition; TR-FRET ER-alpha LBD / SRC-1 peptide, estradiol-bound; inhibition, % at 25.6 µM; actives 1.7% (n = 86,000); in the data active = inhibition above about 50%;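 note: 0% = receptor plus peptide control and 100% = peptide only without receptor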
Target sequence (P03372 whole entry, looked up, the tested form may be a part): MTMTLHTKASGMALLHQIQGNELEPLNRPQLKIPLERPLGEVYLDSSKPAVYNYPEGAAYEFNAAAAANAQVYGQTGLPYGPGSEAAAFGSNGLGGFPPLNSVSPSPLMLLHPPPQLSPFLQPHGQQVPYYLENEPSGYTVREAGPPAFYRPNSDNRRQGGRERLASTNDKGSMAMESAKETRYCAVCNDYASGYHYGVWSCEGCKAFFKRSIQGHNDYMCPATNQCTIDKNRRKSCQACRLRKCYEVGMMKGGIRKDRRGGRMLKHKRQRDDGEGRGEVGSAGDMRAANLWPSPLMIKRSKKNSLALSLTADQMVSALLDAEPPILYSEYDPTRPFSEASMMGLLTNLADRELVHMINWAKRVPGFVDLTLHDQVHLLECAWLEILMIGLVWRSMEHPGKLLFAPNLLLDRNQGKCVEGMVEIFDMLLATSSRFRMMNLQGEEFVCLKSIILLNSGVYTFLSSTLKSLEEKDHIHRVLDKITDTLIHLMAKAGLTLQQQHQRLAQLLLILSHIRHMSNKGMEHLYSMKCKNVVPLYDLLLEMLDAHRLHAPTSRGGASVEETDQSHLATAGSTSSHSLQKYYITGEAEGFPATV
ERa coact pot: enhances coactivator binding to human estrogen receptor alpha; TR-FRET ERalpha-LBD/SRC-Cy5 coactivator binding, 2 h; 100 = basal binding, no effect; coactivator binding (% of control), % at 25.6 µM; actives 1.3% (n = 86,000); in the data active = activity above about 200%;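 note: binding measured in presence of low estradiol as agonist stimulus; 0% = peptide alone without receptor and 100% = receptor with peptide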
ERb coact inh: ER-beta (human) coactivator binding inhibition. Q92731. TR-FRET ER-beta LBD / SRC1-Cy5 peptide binding; receptor agonist-loaded with 1 µM estradiol. inhibition, % at 25.6 µM. actives 1.3% (n = 86,000). AID 633;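 active = compounds whose percent inhibition of the receptor-coactivator binding signal exceeds about 50% in the single-dose screen, limit read from the data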;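 note: 0% = receptor plus peptide wells without compound and 100% = peptide-only wells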
Starred values were filed as active, the others as inactive; · = not tested or not shown; [ ] = remark or other dose. The list is not random: actives were taken first. Their share in the collection is about 3.3%.

SMILES	Smad3 FoxH1 inh	PLK1 inh	Plk1 PBD FP	ERa coact inh	ERa coact pot	ERb coact inh
Cc1nc(SCC(=O)c2cccs2)c2oc3ccccc3c2n1	0.2	-18.0	-20.0	-1.6	147.3	-4.8
Cc1ccc(NC(=O)CN(C)c2ccc(S(=O)(=O)N3CCN(C)CC3)cn2)cc1	-8.6	-1.4	-11.5	-66.4	480.9*[fluorescence artefact?]	5.2
CCOc1ccc2c(ccc(/C=C/c3cc(C)c4cccnc4c3O)[n+]2C)c1	44.3	·	·	·	·	·
O=C(Nc1nc(-c2ccc(S(=O)(=O)N3CCCC3)cc2)cs1)c1cccs1	8.2	0.9	13.1	-30.9	324.1*[fluorescence artefact?]	-10.8
Cc1cc(NC(=O)CSc2nc3cc4c(cc3c(=O)n2CCc2ccccc2)OCO4)no1	3.5	·	·	30.0	111.2	20.0
N#CNC(N)=Nc1ccc(Cl)cc1	2.8	·	·	·	·	·
C/C(=N/NC(=O)c1cc2ccccc2cc1O)C1C(=O)c2ccccc2C1=O	8.6	-11.6	14.2	78.5*[fluorescence artefact?]	20.5	64.9*[fluorescence artefact?]
O=C(O)C[C@H](Nc1ccccc1)C(=O)O	0.5	·	·	·	·	·
CCCCn1c2nc3ccccc3nc2c2c(=N)oc(C)nc21	20.8	·	·	6.8	314.4*[fluorescence artefact?]	31.8
O=C(O)CC(CC(=O)O)C(=O)O	2.3	·	·	·	·	·
COc1ccc(Cn2c3nc4ccccc4nc3c3c(=O)n(Cc4ccco4)c(C)nc32)cc1	16.3	·	·	74.5*	137.6	59.6*[fluorescence artefact?]
C=CC[C@@H](C(=O)O)c1ccccc1	-7.4	·	·	·	·	·
O=c1oc2ccc3ccccc3c2cc1-c1nc2ccccc2o1	-7.4	1.8	19.6	50.9*[fluorescence artefact?]	177.3	27.1
Cc1ccc2[nH]c(=O)c(-c3nc4cc(C)ccn4c3NCc3ccco3)cc2c1	2.6	·	·	72.6*[fluorescence artefact?]	151.5	38.5
CCOCCCn1c(=N)c(C(=O)NCc2ccc3c(c2)OCO3)cc2c(=O)n3ccccc3nc21	10.1	1.3	16.6	35.5	73.2	23.8
C[N+](C)(C)c1cc2c(nn1)Nc1ccccc1S2	40.8	·	·	·	·	·
O=S(=O)(O)c1ccc(N=Nc2ccc3c(S(=O)(=O)O)cccc3c2O)c2ccccc12	17.8	·	·	·	·	·
O=C(CSc1ncnc2c1oc1ccccc12)NCC1CCCO1 (stereo not given)	33.5	-7.7	-6.7	-14.0	109.0	-28.6
Cc1noc(C)c1COC(=O)c1cccnc1SCC(=O)Nc1ccc2c(c1)OCO2	50.5*	-1.1	23.8	4.2	110.3	-5.9
CCCc1nc2oc3cc(OC)ccc3c(=O)c2c(=O)n1Cc1ccco1	5.1	-15.2	-12.7	49.8	56.4	40.9
Cc1sc2nc(NCCO)[nH]c(=O)c2c1C	9.7	63.6*	-13.2	-4.7	88.9	-9.2
COc1cccc(C(=O)Nc2ccc(-c3nc4ccccc4o3)c(O)c2)c1	-4.0	-32.4	-14.2	59.8*[fluorescence artefact?]	150.4	35.9
c1ccc(-n2ncc3c(NCC4CCCO4)ncnc32)cc1 (stereo not given)	3.8	-1.3	9.3	-5.3	116.7	-2.8
CC(C)c1ccc(/C(C(=O)O)=C(\O)C(=O)O)cc1	14.5	·	·	·	·	·
Nc1[nH]n(-c2ccccc2)c(=O)c1N=Nc1ccccc1[N+](=O)[O-]	2.6	-17.7	-3.7	88.4*[fluorescence artefact?]	9.0	52.0*
SMILES	Smad3 FoxH1 inh	PLK1 inh	Plk1 PBD FP	ERa coact inh	ERa coact pot	ERb coact inh
CCn1c(SCC(=O)Nc2oc(-c3ccccc3)c(-c3ccccc3)c2C#N)nnc1-c1ccco1	-9.8	-1.2	14.0	5.3	69.2	7.7
COC(=O)c1ccc2ccn(CC(=O)NC3CCCCC3)c2c1	-2.8	-3.9	-14.9	-5.2	99.0	-4.7
CN(C)Cc1cc(C(C)(C)C)cc(CN(C)C)c1O	6.8	·	·	·	·	·
C/C(N)=C(/C#N)C(=O)CSc1nnc(-c2ccc(OC(F)F)cc2)o1	6.0	-1.6	7.6	56.4*	57.8	62.4*
CCOc1ccccc1CNC(=O)Cn1c(=O)oc2ccccc21	-23.1	-8.7	-2.5	8.2	89.7	54.8*[fluorescence artefact?]
Cc1c(C(=O)Nc2ccc(-n3cnnn3)cc2)oc2ccccc12	-8.8	-33.3	35.7	76.4*[fluorescence artefact?]	199.5	64.8*[fluorescence artefact?]
O=C(Cc1cccs1)Nc1ccccn1	-3.6	-13.3	-17.1	56.1*	71.7	55.0*
O=C(O)c1cccc(S(=O)(=O)Nc2ccc3oc(=O)sc3c2)c1	-3.2	-0.7	-2.3	41.7	44.3	51.7*[fluorescence artefact?]
CC1(C)CC(=O)C2=C(C1)OC(N)=C(C#N)C21CCN(Cc2ccccc2)CC1	-7.3	·	·	-0.8	91.5	-1.9
CC(=O)Nc1sc(NC(=O)c2ccccc2)nc1-c1cccs1	-5.1	·	·	-12.4	136.0	3.8
C/C(=N\NS(=O)(=O)c1ccc(C)cc1)P(=O)(O)O	5.9	·	·	·	·	·
CCOC(=O)c1oc2ccc(Br)cc2c1NC(=O)CN1CCN(C)CC1	7.4	-9.5	-13.2	-4.7	117.1	-12.1
CN1CC2(C)CN(C(c3ccccc3)c3ccccc3)CC(C)(C1)C2O (stereo not given)	-2.0	·	·	44.4	84.3	57.1*
COCC(C)NC(=O)c1cccc(Cl)c1 (stereo not given)	11.3	-15.8	-16.5	5.4	108.8	2.5
COc1cccc(C(=O)Nc2c(C(N)=O)oc3ccccc23)c1	-5.1	-8.7	-25.5	1.5	80.9	90.2*[fluorescence artefact?]
CC(C)Cn1c(=O)c(C(=O)NCc2ccccn2)c(O)c2ccccc21	4.2	·	·	6.2	86.7	1.8
CCOC(=O)CSc1nc(N)c(C#N)c(-c2cccs2)c1C#N	·	-15.3	-18.8	·	·	·
Sc1ccc2ccccc2c1CNCc1ccccc1	-6.0	·	·	·	·	·
COc1ccc(NC(=O)c2cccs2)cc1NC(=O)c1ccco1	3.8	-5.4	-10.2	-1.6	91.7	-4.9
O=C(CSc1ncnc2c1oc1ccccc12)NCc1ccc(F)cc1	7.3	-10.0	13.9	48.9	783.9*[fluorescence artefact?]	56.9*[fluorescence artefact?]
Cn1c(-c2ccc(C=O)s2)nc2c3ccccc3c3ccccc3c21	-74.3	-20.8	-24.9	32.3	364.3*[fluorescence artefact?]	-0.5
CN1CCN(S(=O)(=O)c2ccc(N(C)CC(=O)Nc3ccc(F)cc3)nc2)CC1	-0.4	-10.1	0.6	-6.1	162.1	7.8
CCNC(=O)c1c(O)c2ccccc2[nH]c1=O	6.4	·	·	4.3	136.1	4.1
CCc1nn2c(=O)cc(CSc3nc4sc5c(c4c(=O)n3C)CCCC5)nc2s1	-1.0	-10.0	-4.8	37.5	85.0	52.6*[fluorescence artefact?]
CCOC(=O)C1CCN(C(=O)CSCc2nc(-c3ccc(OCC)cc3)oc2C)CC1	-18.3	·	·	0.5	95.3	1.2
SMILES	Smad3 FoxH1 inh	PLK1 inh	Plk1 PBD FP	ERa coact inh	ERa coact pot	ERb coact inh
O=C(Cc1ccccc1)Nc1cccc(N2CCCC2)c1	-13.0	-9.4	8.8	58.1*[fluorescence artefact?]	42.9	27.6
CCS(=O)(=O)N1CCC(NC(=O)C2CCCCC2)CC1	6.1	-9.1	16.8	5.3	100.8	-5.3
Cc1ccccc1C(=N)c1ccccc1Cc1cccc2ccccc12	-5.0	·	·	·	·	·
Oc1ccc(Nc2nc3ccccc3nc2Nc2ccc(O)cc2)cc1	18.8	2.5	-4.3	73.4*[fluorescence artefact?]	13.7	83.2*[fluorescence artefact?]
Cc1oc2c(O)c(O)ccc2c(=O)c1-c1cnn(-c2ccccc2)c1	·	39.8	0.5	·	·	·
O=c1c2ccccc2nc2n1CCCCN2	-1.1	-8.1	-9.4	79.9*	82.0	11.6
CC(C)(CN)CN	-3.8	·	·	·	·	·
CCCc1nc2sc3ccccc3c(=O)c2c(=O)n1Cc1ccco1	1.2	-3.3	-18.5	70.2*[fluorescence artefact?]	68.7	63.7*
